Reference: PubChem BioAssay AID651789 (National Center for Advancing Translational Sciences (NCATS), 2012)
Results filed as inconclusive are left out. A number with no mark means an inactive call. Activity calls are given as the source filed them. Calls follow the shape of the dose curve; as a rule, active = well fitted inhibition curve with a large enough effect; inconclusive = small, poorly fitted or top-dose-only effect; inactive = no such curve, though single readings can be large or run the other way.

Assay: Acumen qHTS Assay for Inhibitors of the mTORC1 Signaling Pathway in WT MEF Cells: Hit Validation; also: nearly all actives have a fitted effect of over 60% in size;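 as to activity change, negative = inhibition: percent of cells above a cutoff set by 7.5 nM rapamycin treated wells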
Conditions: Acumen imaging; series mostly up to 37.3 µM; activity change, negative = inhibition: at the top concentration
From the text: The mammalian target of rapamycin (mTOR) is an intracellular serine/threonine kinase Aberrant regulation of mTOR signaling plays a causative role in a number of human diseases, including cancer, benign tumors such as lymphangioleiomyomatosis (LAM) and Tuberous Sclerosis Complex (TSC), and metabolic diseases such as diabetes and obesity. This project aims to identify inhibitors of ribosomal protein S6 (rpS6) phosphorylation. The phosphorylation of rpS6 is a key event downstream of mTOR activation. The assay uses a phospho-specific antibody of phospho-rpS6 to detect inhibitors of mTOR activation. Mutations in the Tsc1 and Tsc2 genes are the underlying genetic lesions responsible for TSC, causing constitutive activation of the mTORC1 pathway and leading to profound effects on cell metabolism. Aberrant metabolism in cancer has recently received significant attention as a target to develop therapeutic agents in the treatment of cancer.1 As Tsc2-/- cells have lost the ability to respond to energy and growth factor deprivation, these cells are unable to properly down regulate cellular biosynthetic processes in response to metabolic stress, and are thus extremely sensitive to glucose deprivation-induced death.2 A central goal of this project is to explore the unique cell survival and metabolic properties of cells with Tsc1 or Tsc2 by screening for compounds that selectively target the Tsc2-/- MEFs by screening both Tsc2-/- and WT MEF cell lines. We hope to better understand these aspects of TSC physiology in order to exploit them for therapeutic benefit.
NIH Molecular Libraries Probe Production Centers Network [MLPCN]
NIH Chemical Genomics Center [NCGC]
Assay Submitter (PI): Blenis, John; Harvard University
For quantitative high throughput analysis of mTORC1 signaling, we developed a cell-based assay for immuno-fluorescence based detection of rpS6 phosphorylation on the Acumen Explorer that will be used a platform for the primary small molecule screen. Mouse embryonic fibroblasts (MEFs) are cultured in 1536-well plates using DMEM + 10% FBS. Twenty-four hrs after plating, test compounds (solubilized in DMSO) are delivered and incubated with the cells for 24 hrs at 37 degree Celsius. Following the incubation, media with compound is aspirated and the cells are fixed in 4% paraformaldehyde (PFA) containing PBS + 0.2% TX-100. Next, PFA is aspirated, cells are washed two times with PBS plus 0.2% TX-100 and the cells are blocked for 1 hr at room temperature (blocking buffer: LiCOR Blocking Buffer plus 0.2% TX-100). This is followed by aspiration and staining with Alexa-488 conjugated-phospho-rpS6 Ser235/236 antibody for 2 hours at room temperature (Cell Signaling Technology # 4803, 1:50 dilution in blocking buffer). Cells are washed two times with PBS plus 0.2% TX-100, and stained with 10 uM propidium iodide (PI) for 20-25 minutes for cell number measurement (1:500 dilution of Hoescht staining is also added for IN Cell imaging). The plates are scanned on the Acumen Explorer laser scanning instrument (TTP Labtech) using the 488nm laser for simultaneous excitation of the Alexa-488 and PI. […] Fluorescence emission from the PI stain is selected using a 575-640 nm band pass filter. The normalized phospho-S6 staining is calculated as the ratio of the integrated Alexa 488 intensity divided by the integrated PI intensity for the single concentration rapamycin control (7.5 nM) and DMSO columns. […] Inhibition of the pathway is defined based on the normalized phospho-S6 intensity in rapamycin treated cells. Active cells are defined as those with a normalized phospho-S6 staining above this threshold, and each treatment is reported as the % positive cells in the well, where thresholds are defined by selecting wells with the highest and lowest signal and differentiating between the % non-active and % active populations. In addition to the pathway specific phospho-S6 endpoint, the number of PI stained cells from the Acumen is recorded as a measure of cell viability. […]
Potency is read from the fitted curve at half-maximal effect.

| Structure (SMILES) | Potency | activity change, negative = inhibition [%] |
| --- | --- | --- |
| Cc1ccccc1-n1c(/C=C/c2c(C)[nH]c3ccccc23)nc2ccccc2c1=O | 1850 nM (active) | – |
| Cc1ccc(-n2c(/C=C/c3ccc(Br)s3)nc3ccccc3c2=O)cc1C | – | -27.4 |
| CCCOC(=O)c1c(C)oc2c1cc(NS(=O)(=O)c1ccc(OCC)cc1)c1ccccc12 | 656 nM (active) | – |
| Cc1ccccc1-c1nc(CN2C(=O)CN=C(c3ccccc3)c3ccccc32)c(C)o1 | – | -21.4 |
| CCN(CC)C(=O)c1ccc(NC(=O)CCn2nc(-c3ccc(C)cc3)c3ccccc3c2=O)cc1 | – | 33.8 |
| O=C(Nc1ccon1)c1cccn(Cc2cccc(Cl)c2)c1=O | – | 3.6 |
| CCOc1ccc(N(C(C)C(=O)Nc2cc(Cl)ccc2OC)S(C)(=O)=O)cc1 (stereo not drawn) | 3690 nM (active) | – |
| CCOc1ccc(NC(=O)CSc2oc(-c3ccccc3)nc2S(=O)(=O)c2ccc(Cl)cc2)cc1 | 3690 nM (active) | – |
| CCN(CC)CCSc1nc2ccccc2c(=O)n1-c1ccc(Cl)cc1 | – | 0.87 |
| Cc1cccc(CN2CCc3nc(N4CCN(c5ccccn5)CC4)ncc3C2)c1 | – | 21.3 |
| CN[C@@H]1C[C@@]2(C)O[C@@H]([C@@H]1OC)n1c3ccccc3c3c4c(c5c6ccccc6n2c5c31)C(=O)NC4 | 32.5 nM (active) | – |
| CCOc1ccc(CN(CCc2ccc3c(c2)OCO3)Cc2ccc(C)cc2)cc1 | – | -17.6 |
| Cc1ccccc1-n1c(/C=C/c2ccccc2F)nc2ccccc2c1=O | – | 14.5 |
